# Experimental data as given in PubChem BioAssay AID903 (National Center for Advancing Translational Sciences (NCATS), 2007).
# Screen size: about 55,000 compounds; about 340 (0.62%) were called active. Not shown: some 3% with an inconclusive outcome. The list comes from a sample in which actives are over-represented; it also holds similar structures and randomly drawn compounds. A number with no mark means an inactive call. Calls come from the whole dose curve; as a rule, active = well fitted cell-killing curve with a large enough effect; inconclusive = small, poorly fitted or top-dose-only effect; inactive = no such curve, though single readings can be large or run the other way.
# Experiment: qHTS Screen for Compounds that Selectively Target Cancer Cells with p53 Mutations: Cytotoxicity of p53 Null Cells at the Permissive Temperature; note: nearly all actives have a fitted effect of over 55% in size;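 for activity change, negative = cytotoxicity: 0% = DMSO only and -100% = full killing by 100 µM tamoxifen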
# Details: H1299-neo p53 null cells, ATP luminescence, 24 h, 32C; series mostly up to 46.1 µM; activity change, negative = cytotoxicity: at the top concentration
# Outline: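 Luminescent ATP readout gave cell viability of p53-null H1299-neo cells after a 24 h compound exposure at the permissive 32C. Titrations ran up to 46 uM, and AC50s were fitted with the standard Hill equation.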
# Potency is the fitted concentration of half-maximal effect.
Compound,"activity change, negative = cytotoxicity [%]",Potency
COc1ccc(CNC(=O)CS(=O)Cc2nc(-c3cccc(C)c3)oc2C)cc1 (configuration not stated),-2.83,–
CCOC(=O)C1=C(c2ccccc2)Nc2ncnn2C1c1ccc(Cl)cc1 (configuration not stated),24.7,–
N#C/C(=C\c1ccccc1F)c1nc2ccccc2c(=O)[nH]1,-2.22,–
Cc1cccc(OCc2ccc(C(=O)Nc3ccc(F)cc3)cc2)c1,-16.1,–
Cc1ccc(C)c(N2CCN(C(=O)C3CCC(CNS(=O)(=O)c4cccs4)CC3)CC2)c1 (configuration not stated),41.1,–
CCOc1ccc(CNC(=O)CCc2c(C)nn(-c3ccc(N4CCCCC4)nn3)c2C)cc1,-15.4,–
CCN(Cc1ccccc1)C(=O)c1cn(-c2cccc(OC)c2)c(=O)c2ccccc12,3.16,–
Cc1cc2c(cc3c(SCc4nc(-c5ccccc5)oc4C)nnc(C)n32)o1,0.258,–
c1ccc(-c2noc(-c3cccs3)n2)nc1,–,10 µM (active)
O=C(NC1CC(=O)N(c2ccc(Cl)cc2)C1)C1CCCC1 (configuration not stated),3.83,–
COc1cccc(C(c2c(O)cc(C)n(Cc3ccco3)c2=O)N2CCN(c3ccccc3)CC2)c1 (configuration not stated),-0.758,–
CN(C)CCCNC(=S)NCc1ccc(Cl)cc1,-7.09,–
COc1ccc(CCNC(=O)c2cc(=O)c3c(C)cc(C)cc3o2)cc1OC,-0.239,–
CN(CC(=O)Nc1cccc(C(F)(F)F)c1)S(=O)(=O)c1cccs1,-3.2,–
Cc1ccc(CSc2nc3ccsc3c(=O)n2CCC(C)C)cc1,-2.95,–
Cc1ccc(CCNC(=O)C2CCN(c3nnc(-n4cccc4CNc4ccc(C)cc4)s3)CC2)cc1,21.3,–
O=C(NCc1ccccc1Cl)C1=Cc2cc(Br)ccc2OC1,33.2,–
Cc1ccc(CSCC(N)C(=O)O)cc1 (configuration not stated),-2.48,–
Cn1nnc2c(N3CCN(c4ccccc4)CC3)ncnc21,2.99,–
COc1ccc(-n2ccn(CC(=O)Nc3ccc(C)c(C)c3)c(=O)c2=O)cc1OC,8.42,–
CN(C(=O)CSc1nc2ccccc2n1Cc1ccccc1C#N)c1ccccc1,2.24,–
Cc1cc(C)cc(NC(=O)Cc2csc(C)n2)c1,-5.68,–
CCC1(C)CC(=O)c2c(ccc3oc(C(=O)Nc4ccc(C(C)=O)cc4)c(C)c23)O1 (configuration not stated),-21.6,–
COC(=O)c1cnn(-c2ccc(C(=O)Nc3ccc(OC(F)(F)F)cc3)cc2)c1N,-7.31,–
COc1ccc(CCNC(=O)c2c3c(nc4ccccc24)C(=O)N(C2CCCCC2)C3)cc1OC,-8.55,–
CCOc1ccccc1CNC(=O)Nc1cn(CC(C)C)c(=O)c2ccccc12,6.21,–

Compound,"activity change, negative = cytotoxicity [%]",Potency
O=C(OCc1cc(=O)n2nc(C3CC3)sc2n1)c1ccccc1Cl,-2.28,–
O=C(COc1ccccc1)OCc1cc(=O)n2nc(-c3cccs3)sc2n1,2.83,–
CCCC(=O)Nc1ccc2oc(-c3ccc(O)c(Br)c3)nc2c1,-17.9,–
CCCn1c(=N)c(C(=O)NCc2ccccc2)cc2c(=O)n3cccc(C)c3nc21,11,–
CC(C)c1ccc(NC(=O)c2ccc3c(O)c(S(=O)(=O)c4ccccc4)c(=O)[nH]c3c2)cc1,–,12.6 µM (active)
Cc1c(C(=O)NCc2ccccc2Br)oc2ccc3c(c12)C(=O)CC(C)(C)O3,–,10 µM (active)
Cc1nnc(N2CCC(C(=O)Nc3ccc(F)cc3)CC2)c2nn(-c3ccc(Cl)cc3)c(C)c12,12.4,–
COc1ccc(S(=O)(=O)c2c(Nc3cccc(Cl)c3)sc(C(=O)c3ccccc3)c2N)cc1,5.07,–
COC(=O)/C(NC(C)=O)=C(\C)c1ccc(Cl)cc1,4.98,–
Cc1cc(C)c2oc(-c3cccc(NC(=O)c4cccc(F)c4)c3C)nc2c1,-11.5,–
CCOC(=O)c1cccc(NS(=O)(=O)c2cn(C)c(C)n2)c1,-3.89,–
Cc1ccc(C(=O)Nc2ccc3[nH]c(=O)c(=O)[nH]c3c2)cc1,-11.2,–
COC(=O)c1ccc(NC(=O)c2cnn(-c3ccc(Cl)cc3)c2C2CCN(C(=O)OC(C)(C)C)CC2)cc1,16.5,–
COc1ccc(C(=O)NCC(c2ccc(N(C)C)cc2)N2CCc3ccccc32)c(OC)c1 (configuration not stated),0.255,–
COc1ccc(N2CCN(S(=O)(=O)CCNC(=O)C(c3ccccc3)c3ccccc3)CC2)cc1,-14.2,–
Cc1cc(OCC(=O)Nc2ncn[nH]2)c(C)c(C)c1Br,1.71,–
CC(C)(C)c1ccc(C(=O)NCC(c2ccco2)S(=O)(=O)c2ccc(F)cc2)cc1 (configuration not stated),20,–
COC(=O)c1c(NC(=O)c2ccc(Cl)c(Cl)c2)sc2c1CCCC2,3.23,–
Cc1ccccc1-n1c(C)cc(/C=C2\NC(=O)NC2=O)c1C,–,11.2 µM (active)
COc1ccc2oc(-c3cccc(NC(=O)CSc4ccc(Cl)cc4)c3)nc2c1,-26.4,–
Cc1cccc(-c2nnc(SCC(=O)N3CCCc4ccccc43)o2)c1,1.58,–
COc1ccc(NC(=O)CSc2nc3ncccc3[nH]2)c(OC)c1,-12.6,–
CC(C)C(=O)Nc1cccc(NC(=O)c2ccc([N+](=O)[O-])cc2Cl)c1,-9.2,–
COc1ccc2c(c1)Cc1sc(NC(=O)c3ccccc3Br)nc1-2,-29.5,–
O=c1c(Cl)c(NCc2ccc(F)cc2Cl)cnn1C12CC3CC(CC(C3)C1)C2,-3.19,–
Cn1c(=NC(=O)c2ccc3c(c2)OCCO3)sc2cc(S(C)(=O)=O)ccc21,0.0269,–
